Among the data in ChEMBL document CHEMBL3988442, “University of Dundee, Small-Polar-MMV Screening Library” (2021) are Percent Effect values, retold here.

Test [1] addresses T1, Aspartate--tRNA(Asp/Asn) ligase (Mycobacterium tuberculosis (strain ATCC 25618 / H37Rv)) (UniProt P9WFW3).
T1 sequence (whole entry): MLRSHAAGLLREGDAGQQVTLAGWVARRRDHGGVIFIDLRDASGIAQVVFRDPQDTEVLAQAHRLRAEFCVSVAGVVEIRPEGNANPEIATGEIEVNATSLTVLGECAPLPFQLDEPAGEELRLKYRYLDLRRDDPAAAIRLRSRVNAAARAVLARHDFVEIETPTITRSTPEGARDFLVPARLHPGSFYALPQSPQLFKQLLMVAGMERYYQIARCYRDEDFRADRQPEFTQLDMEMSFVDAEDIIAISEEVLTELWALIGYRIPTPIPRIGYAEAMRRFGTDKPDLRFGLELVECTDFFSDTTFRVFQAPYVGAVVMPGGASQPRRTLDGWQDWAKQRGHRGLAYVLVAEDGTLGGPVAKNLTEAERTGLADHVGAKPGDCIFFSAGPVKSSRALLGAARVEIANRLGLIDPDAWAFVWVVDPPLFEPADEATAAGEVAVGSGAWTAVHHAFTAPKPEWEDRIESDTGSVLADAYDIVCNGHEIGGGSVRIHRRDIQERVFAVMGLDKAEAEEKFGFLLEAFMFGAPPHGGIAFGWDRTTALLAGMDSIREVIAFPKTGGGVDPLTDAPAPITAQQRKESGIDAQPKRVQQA
In words: Assay for Asp RNA synthetase-1 from Mycobacterium tuberculosis. It is filed as functional. The settings on record: 30 µM. Also noted: scale not given: direction of the effect not stated beside the values.

The target in test [2] is Shiga toxin 2 (Escherichia coli O157:H7) (UniProt P09385+P09386). In words: E. coli 0.157:H7 Shiga Toxin SOP - stx2 screening assay. It is filed as functional. Also noted: scale not given: direction of the effect not stated beside the values. The settings on record: 30 µM.

For the compound `O=C(NCCn1ccnc1)c1cccc(F)c1`, the Percent Effect was 3.65% in test [1] and 24.2% in test [2].
For `CN(Cc1noc(C2CC2)n1)C1CCN(Cc2ccncc2)C1` (stereo unspecified), the Percent Effect in test [1] was -0.189%; in test [2], -32.1%.
On the same counts, the results for `O=C(c1ccc(F)cc1)N1C[C@H]2CCC[C@@]2(COCc2ccccn2)C1` are 9.3% and 3.92%.
On the same counts, the results for `COCc1ccccc1CNCc1c(C)nn(C)c1N(C)C` are 0.533% and 22.6%.
On the same counts, the results for `C[C@@H]1CN(C(=O)c2cnc(C3CC3)nc2)CC[C@@]1(O)C1CCOCC1` are 1.53% and 0.847%.
Turning to `CC(C)C(Sc1nnnn1-c1ccccc1)C(=O)NCc1cccnc1` (stereo unspecified), the Percent Effect was found to be 1.64% in test [1] and 8.76% in test [2].
On the same counts, the results for `O=c1ccc2c(n1CCN1CCCC1)CCN(Cc1ccoc1)CC2` are -2.69% and -1.66%.
As to `Cc1ncc2c(n1)CN(CC(=O)Nc1nncs1)CC2`, the figures for the Percent Effect in test [1] and in test [2] were -3.23% and -20.4%, respectively.
On to `CC(C)NC(=O)C(c1ccccc1)N1CCn2c(nnc2C2CC2)C1` (stereo unspecified), for which the Percent Effect is -1.48% in test [1] and 13% in test [2].
On the same counts, the results for `NC(=O)CC1CCN(C(=O)CCOc2ccc(Cl)cc2)CC1` are -1.03% and 32.7%.
As for `Cn1c(CN2CCOC(c3nc(C(C)(C)C)n[nH]3)C2)nnc1C1CC1` (stereo unspecified), the results for the Percent Effect in test [1] and in test [2] were -5.04% and -21.1%, respectively.
On to `Cc1ccc(C(=O)N2CC[C@@H]3[C@H]2CCC(=O)N3c2ccccc2)o1`, for which the Percent Effect in test [1] is -6.1%; in test [2] it was -13%.
Regarding `CCc1nccn1C1CCCN(C(=O)c2cn3cccnc3n2)C1` (stereo unspecified), the Percent Effect in test [1] is -1.08%; in test [2] it was 5.72%.
As for `Cc1cc(C(=O)NC2CCc3nc(C)cn3C2)[nH]n1` (stereo unspecified), the Percent Effect was -3.72% in test [1] and -2.92% in test [2].
On the same counts, the results for `NC(=O)COc1cccc(C(=O)Nc2cnc3n2CCCC3)c1` are -0.557% and -2.86%.
As to `OCC1CCCN1c1cc(N2CCN(c3ccccn3)CC2)ncn1` (stereo unspecified), the Percent Effect in test [1] is -3.49%; in test [2], 32.6%.
On the same counts, the results for `CN(CCCNC(=O)N1CCCC1c1ccsc1)c1ccccn1` (stereo unspecified) are -3.28% and -79.8%.
For the compound `O=C(Nc1nc2c(s1)CN(S(=O)(=O)C1CC1)CC2)c1c(F)cccc1F`, the Percent Effect in test [1] was -0.834%; in test [2] it was 2.22%.
